From paper PMC7862700, “An all-to-all approach to the identification of sequence-specific readers for epigenetic DNA modifications on cytosine”

Assays:
Test in all cases: DAPPL (digital affinity profiling via proximity ligation, sequencing); 10 mM Tris-HCl pH 7.5, 50 mM NaCl, 1 mM DTT, 4% glycerol, room temperature, 30 min; GST-TFs on glutathione beads, 16-mer random dsDNA library, 0.1% formaldehyde crosslink after washing; high values mean tight binding
FEV = target: T1, FEV (Homo sapiens, UniProt Q99581 1-238); conditions: protein: recombinant; tags: N-terminal GST; dsDNA, one strand shown
T1 sequence: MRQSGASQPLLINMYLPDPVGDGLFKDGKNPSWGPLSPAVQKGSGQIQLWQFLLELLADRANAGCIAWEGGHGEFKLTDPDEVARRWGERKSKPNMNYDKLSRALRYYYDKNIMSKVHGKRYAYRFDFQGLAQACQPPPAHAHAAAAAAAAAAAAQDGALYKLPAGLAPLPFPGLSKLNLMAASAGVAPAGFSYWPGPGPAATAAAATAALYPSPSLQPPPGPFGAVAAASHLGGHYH
Method in brief: (§1)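 Beads coated with glutathione captured GST-fused human transcription factors that had been expressed in yeast, and the factors were then given DNA barcodes and pooled with a tag-only sample. The pools were incubated with 200 nmole of a random double-stranded 16-mer DNA library in Tris/NaCl/DTT/glycerol buffer for 30 min at room temperature, washed, crosslinked with 0.1% formaldehyde and proximity-ligated with BsaI/T4 ligase at 37 °C for 1 h. PCR amplification and Illumina NextSeq500 sequencing came last. Binding signal is each hexamer's read frequency for a factor divided by its frequency for the tag-only sample.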

ETV5 = ETV5 (Homo sapiens, UniProt P41161 1-510); conditions: protein: recombinant; tags: N-terminal GST; dsDNA, one strand shown
ETV5, sequence (P41161 whole entry): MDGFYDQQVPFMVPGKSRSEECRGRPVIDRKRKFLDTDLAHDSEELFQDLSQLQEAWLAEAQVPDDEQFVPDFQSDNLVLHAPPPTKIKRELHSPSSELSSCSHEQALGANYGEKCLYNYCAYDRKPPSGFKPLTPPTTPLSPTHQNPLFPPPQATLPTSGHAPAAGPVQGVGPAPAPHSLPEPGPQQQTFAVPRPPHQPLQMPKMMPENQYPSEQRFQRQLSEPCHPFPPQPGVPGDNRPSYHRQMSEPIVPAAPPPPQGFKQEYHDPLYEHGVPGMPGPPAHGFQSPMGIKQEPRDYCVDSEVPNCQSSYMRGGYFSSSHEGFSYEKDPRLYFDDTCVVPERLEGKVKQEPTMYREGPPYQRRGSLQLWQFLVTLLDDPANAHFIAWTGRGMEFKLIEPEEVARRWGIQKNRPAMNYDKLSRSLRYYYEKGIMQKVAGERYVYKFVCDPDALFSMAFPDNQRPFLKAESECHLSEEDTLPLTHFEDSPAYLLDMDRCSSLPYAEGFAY
Method in brief: as §1

HSF1 = HSF1 (Homo sapiens, UniProt Q00613 1-529); conditions: protein: recombinant; tags: N-terminal GST; chain copies: 3; dsDNA, one strand shown
HSF1, sequence (Q00613 whole entry): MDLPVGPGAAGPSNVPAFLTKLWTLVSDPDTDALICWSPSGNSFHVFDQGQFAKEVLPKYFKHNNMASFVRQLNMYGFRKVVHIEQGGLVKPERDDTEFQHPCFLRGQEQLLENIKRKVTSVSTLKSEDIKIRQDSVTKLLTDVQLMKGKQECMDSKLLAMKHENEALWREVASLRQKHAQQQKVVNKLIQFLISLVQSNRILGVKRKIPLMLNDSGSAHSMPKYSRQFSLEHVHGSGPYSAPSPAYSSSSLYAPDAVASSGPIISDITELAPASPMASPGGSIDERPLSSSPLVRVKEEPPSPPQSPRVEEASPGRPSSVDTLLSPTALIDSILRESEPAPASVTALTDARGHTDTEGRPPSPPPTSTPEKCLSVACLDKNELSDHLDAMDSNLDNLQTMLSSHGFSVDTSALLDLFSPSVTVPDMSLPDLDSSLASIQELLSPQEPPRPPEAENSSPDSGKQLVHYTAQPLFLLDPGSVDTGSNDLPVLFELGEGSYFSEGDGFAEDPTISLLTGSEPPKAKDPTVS
Method in brief: as §1

SPIC = target: T2, SPIC (Homo sapiens, UniProt Q8N5J4 1-248); conditions: protein: recombinant; tags: N-terminal GST; dsDNA, one strand shown
T2 sequence: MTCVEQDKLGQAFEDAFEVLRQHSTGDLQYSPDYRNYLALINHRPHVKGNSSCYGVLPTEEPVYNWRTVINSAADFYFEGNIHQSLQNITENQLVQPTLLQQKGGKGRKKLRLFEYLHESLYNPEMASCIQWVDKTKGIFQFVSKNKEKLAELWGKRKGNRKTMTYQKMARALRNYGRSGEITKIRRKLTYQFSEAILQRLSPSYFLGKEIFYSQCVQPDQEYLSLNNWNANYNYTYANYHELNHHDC
Method in brief: as §1

ELF4 = ELF4 (Homo sapiens, UniProt Q99607 1-663); conditions: protein: recombinant; tags: N-terminal GST; dsDNA, one strand shown
ELF4, sequence (Q99607 whole entry): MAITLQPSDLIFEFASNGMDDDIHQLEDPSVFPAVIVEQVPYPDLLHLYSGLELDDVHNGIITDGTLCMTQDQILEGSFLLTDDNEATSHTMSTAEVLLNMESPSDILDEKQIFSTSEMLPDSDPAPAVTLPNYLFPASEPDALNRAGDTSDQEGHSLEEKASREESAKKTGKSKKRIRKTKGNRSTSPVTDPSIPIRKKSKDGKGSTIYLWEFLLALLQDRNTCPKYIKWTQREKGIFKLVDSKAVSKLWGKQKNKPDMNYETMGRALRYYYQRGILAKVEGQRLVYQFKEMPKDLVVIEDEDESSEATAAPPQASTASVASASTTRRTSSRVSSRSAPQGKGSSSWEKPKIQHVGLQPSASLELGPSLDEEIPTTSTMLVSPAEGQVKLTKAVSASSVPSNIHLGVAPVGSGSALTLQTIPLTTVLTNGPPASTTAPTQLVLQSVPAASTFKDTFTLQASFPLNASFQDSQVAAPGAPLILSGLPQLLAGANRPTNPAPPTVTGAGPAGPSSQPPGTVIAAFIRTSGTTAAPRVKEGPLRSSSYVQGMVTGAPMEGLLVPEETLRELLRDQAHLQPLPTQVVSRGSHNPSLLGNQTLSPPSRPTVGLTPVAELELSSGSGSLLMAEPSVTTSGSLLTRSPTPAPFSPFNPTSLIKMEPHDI
Method in brief: as §1

ELK4 = target: T3, ELK4 (Homo sapiens, UniProt P28324-2 1-405); conditions: protein: recombinant; tags: N-terminal GST; dsDNA, one strand shown
T3 sequence: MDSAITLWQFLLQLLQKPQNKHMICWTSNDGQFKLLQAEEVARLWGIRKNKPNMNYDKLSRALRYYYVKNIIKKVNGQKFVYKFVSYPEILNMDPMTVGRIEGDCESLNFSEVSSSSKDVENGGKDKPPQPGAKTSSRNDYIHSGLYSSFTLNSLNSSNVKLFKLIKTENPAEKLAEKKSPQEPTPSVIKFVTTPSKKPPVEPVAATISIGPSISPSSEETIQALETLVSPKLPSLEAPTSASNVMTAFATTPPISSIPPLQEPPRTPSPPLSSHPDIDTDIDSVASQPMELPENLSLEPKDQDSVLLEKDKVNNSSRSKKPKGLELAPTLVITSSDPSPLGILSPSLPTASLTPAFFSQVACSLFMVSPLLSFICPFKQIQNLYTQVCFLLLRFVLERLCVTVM
Method in brief: as §1

ETV2 = target: T4, ETV2 (Homo sapiens, UniProt O00321 1-342); conditions: protein: recombinant; tags: N-terminal GST; dsDNA, one strand shown
T4 sequence: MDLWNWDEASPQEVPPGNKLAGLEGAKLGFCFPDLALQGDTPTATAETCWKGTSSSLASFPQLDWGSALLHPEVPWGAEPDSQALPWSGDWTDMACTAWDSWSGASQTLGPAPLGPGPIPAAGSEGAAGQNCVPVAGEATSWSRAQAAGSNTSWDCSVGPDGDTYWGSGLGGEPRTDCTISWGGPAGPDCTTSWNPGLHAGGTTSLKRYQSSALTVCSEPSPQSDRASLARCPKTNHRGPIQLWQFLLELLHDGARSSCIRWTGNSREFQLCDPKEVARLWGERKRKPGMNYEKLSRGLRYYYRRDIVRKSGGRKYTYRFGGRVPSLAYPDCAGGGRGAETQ
Method in brief: as §1

ELF3 = target: T5, ELF3 (Homo sapiens, UniProt P78545 1-371); conditions: protein: recombinant; tags: N-terminal GST; dsDNA, one strand shown
T5 sequence: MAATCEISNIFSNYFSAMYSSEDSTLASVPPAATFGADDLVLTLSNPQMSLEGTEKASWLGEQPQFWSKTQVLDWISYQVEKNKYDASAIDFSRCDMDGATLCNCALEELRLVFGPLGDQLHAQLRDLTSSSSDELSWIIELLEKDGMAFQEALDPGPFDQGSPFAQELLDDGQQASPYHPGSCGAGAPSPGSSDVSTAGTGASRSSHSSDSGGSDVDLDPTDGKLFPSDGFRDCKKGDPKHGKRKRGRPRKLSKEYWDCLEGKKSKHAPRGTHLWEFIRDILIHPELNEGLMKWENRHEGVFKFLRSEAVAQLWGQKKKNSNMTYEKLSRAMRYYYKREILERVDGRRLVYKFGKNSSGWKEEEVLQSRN
Method in brief: as §1

CRX = CRX (Homo sapiens, UniProt O43186 1-299); conditions: protein: recombinant; tags: N-terminal GST; dsDNA, one strand shown
CRX, sequence (O43186 whole entry): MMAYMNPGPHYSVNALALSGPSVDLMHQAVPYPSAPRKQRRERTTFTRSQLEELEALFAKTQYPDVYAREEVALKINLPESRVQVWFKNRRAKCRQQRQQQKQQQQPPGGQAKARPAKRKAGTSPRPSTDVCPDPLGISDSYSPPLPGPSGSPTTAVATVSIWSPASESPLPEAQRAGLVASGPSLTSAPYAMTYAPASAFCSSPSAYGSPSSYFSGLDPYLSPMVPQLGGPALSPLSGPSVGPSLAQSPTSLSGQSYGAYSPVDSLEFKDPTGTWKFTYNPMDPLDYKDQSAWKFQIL
Method in brief: as §1

ETV1 = ETV1 (Homo sapiens, UniProt P50549 1-477); conditions: protein: recombinant; tags: N-terminal GST; dsDNA, one strand shown
ETV1, sequence (P50549 whole entry): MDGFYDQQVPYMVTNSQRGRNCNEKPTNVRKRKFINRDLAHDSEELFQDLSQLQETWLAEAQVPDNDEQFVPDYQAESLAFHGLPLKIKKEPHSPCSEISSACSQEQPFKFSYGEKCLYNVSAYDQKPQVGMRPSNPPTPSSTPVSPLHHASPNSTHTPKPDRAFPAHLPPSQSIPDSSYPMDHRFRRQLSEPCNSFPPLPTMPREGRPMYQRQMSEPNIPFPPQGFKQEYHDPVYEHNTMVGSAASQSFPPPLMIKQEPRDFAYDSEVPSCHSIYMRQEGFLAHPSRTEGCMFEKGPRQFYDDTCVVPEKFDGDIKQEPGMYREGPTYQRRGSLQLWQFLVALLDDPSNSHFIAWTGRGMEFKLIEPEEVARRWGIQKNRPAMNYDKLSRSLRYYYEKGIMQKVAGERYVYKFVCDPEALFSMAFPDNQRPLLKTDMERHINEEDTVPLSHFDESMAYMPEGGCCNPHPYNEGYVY
Method in brief: as §1

ERF = target: T6, ERF (Homo sapiens, UniProt P50548 1-548); conditions: protein: recombinant; tags: N-terminal GST; dsDNA, one strand shown
T6 sequence: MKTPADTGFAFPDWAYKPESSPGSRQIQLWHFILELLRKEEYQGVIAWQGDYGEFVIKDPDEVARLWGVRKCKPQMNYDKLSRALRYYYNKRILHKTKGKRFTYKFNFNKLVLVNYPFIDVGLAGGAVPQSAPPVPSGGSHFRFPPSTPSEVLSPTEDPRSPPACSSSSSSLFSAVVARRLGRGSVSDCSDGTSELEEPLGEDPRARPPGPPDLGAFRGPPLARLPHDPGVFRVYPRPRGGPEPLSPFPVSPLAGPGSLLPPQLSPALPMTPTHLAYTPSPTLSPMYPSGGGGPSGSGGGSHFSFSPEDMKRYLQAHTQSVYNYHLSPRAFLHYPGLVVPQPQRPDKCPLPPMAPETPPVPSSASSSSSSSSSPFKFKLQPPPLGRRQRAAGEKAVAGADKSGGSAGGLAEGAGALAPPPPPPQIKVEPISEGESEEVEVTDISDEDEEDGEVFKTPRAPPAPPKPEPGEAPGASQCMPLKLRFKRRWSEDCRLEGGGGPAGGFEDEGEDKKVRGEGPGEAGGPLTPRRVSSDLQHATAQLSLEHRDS
Method in brief: as §1

ETV3L = target: T7, ETV3L (Homo sapiens, UniProt Q6ZN32 1-361); conditions: protein: recombinant; tags: N-terminal GST; dsDNA, one strand shown
T7 sequence: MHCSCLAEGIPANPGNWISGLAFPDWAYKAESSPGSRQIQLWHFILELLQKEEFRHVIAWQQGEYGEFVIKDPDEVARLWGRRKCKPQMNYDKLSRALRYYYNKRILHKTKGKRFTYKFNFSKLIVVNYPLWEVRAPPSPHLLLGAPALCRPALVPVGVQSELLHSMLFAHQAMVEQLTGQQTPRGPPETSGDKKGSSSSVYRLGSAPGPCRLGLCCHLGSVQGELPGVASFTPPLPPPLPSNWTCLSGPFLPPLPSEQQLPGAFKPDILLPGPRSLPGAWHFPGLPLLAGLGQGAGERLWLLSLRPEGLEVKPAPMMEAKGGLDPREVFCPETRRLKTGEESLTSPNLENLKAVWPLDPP
Method in brief: as §1

ETS2 = target: T8, ETS2 (Homo sapiens, UniProt P15036 1-469); conditions: protein: recombinant; tags: N-terminal GST; dsDNA, one strand shown
T8 sequence: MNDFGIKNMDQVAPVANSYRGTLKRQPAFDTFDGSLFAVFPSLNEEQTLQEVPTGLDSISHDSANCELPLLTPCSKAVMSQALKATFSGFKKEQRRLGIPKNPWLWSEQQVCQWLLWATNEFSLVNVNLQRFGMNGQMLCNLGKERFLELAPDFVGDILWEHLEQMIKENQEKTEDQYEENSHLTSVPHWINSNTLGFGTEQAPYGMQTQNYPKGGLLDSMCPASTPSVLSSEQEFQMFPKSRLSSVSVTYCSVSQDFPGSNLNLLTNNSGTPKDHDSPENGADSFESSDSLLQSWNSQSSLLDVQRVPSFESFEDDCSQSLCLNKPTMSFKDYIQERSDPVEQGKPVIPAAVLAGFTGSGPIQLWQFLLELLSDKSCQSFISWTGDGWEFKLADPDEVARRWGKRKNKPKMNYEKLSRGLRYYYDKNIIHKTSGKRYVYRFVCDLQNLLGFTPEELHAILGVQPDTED
Method in brief: as §1

SPDEF = target: T9, SPDEF (Homo sapiens, UniProt O95238 1-335); conditions: protein: recombinant; tags: N-terminal GST; dsDNA, one strand shown
T9 sequence: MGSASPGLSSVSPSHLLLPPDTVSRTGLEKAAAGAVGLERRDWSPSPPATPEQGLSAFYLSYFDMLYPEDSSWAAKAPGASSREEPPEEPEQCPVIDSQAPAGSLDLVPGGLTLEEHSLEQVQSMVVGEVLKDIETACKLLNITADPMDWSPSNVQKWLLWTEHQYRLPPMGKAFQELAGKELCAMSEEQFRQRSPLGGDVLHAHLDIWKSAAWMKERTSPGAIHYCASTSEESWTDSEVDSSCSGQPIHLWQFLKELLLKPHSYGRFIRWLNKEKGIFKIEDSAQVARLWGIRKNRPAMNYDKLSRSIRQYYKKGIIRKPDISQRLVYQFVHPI
Method in brief: as §1

ETV7 = target: T10, ETV7 (Homo sapiens, UniProt Q9Y603 1-341); conditions: protein: recombinant; tags: N-terminal GST; dsDNA, one strand shown
T10 sequence: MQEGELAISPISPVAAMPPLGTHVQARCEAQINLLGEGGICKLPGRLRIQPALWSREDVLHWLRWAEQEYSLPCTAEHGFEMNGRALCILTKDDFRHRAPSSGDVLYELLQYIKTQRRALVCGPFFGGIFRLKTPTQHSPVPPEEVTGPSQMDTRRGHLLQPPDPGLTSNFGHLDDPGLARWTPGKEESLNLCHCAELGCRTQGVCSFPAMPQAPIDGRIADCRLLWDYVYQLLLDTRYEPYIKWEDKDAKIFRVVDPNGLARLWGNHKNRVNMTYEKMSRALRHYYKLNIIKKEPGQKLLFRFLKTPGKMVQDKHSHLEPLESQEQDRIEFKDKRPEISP
Method in brief: as §1

ELF5 = target: T11, ELF5 (Homo sapiens, UniProt Q9UKW6-2 1-255); conditions: protein: recombinant; tags: N-terminal GST; dsDNA, one strand shown
T11 sequence: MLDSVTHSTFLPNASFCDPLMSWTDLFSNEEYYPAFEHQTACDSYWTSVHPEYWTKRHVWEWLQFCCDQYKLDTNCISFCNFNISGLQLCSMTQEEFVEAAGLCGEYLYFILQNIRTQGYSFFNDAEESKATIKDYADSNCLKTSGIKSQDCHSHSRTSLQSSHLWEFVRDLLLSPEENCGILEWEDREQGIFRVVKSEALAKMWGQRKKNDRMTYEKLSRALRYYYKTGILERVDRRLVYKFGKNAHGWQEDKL
Method in brief: as §1

ETV3 = target: T12, ETV3 (Homo sapiens, UniProt P41162-2 1-143); conditions: protein: recombinant; tags: N-terminal GST; dsDNA, one strand shown
T12 sequence: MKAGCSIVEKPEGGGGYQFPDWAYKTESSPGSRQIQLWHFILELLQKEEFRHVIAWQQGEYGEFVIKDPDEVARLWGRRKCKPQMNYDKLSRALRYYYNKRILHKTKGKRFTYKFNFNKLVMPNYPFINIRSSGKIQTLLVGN
Method in brief: as §1

ETV6 = ETV6 (Homo sapiens, UniProt P41212 1-452); conditions: protein: recombinant; tags: N-terminal GST; dsDNA, one strand shown
ETV6, sequence (P41212 whole entry): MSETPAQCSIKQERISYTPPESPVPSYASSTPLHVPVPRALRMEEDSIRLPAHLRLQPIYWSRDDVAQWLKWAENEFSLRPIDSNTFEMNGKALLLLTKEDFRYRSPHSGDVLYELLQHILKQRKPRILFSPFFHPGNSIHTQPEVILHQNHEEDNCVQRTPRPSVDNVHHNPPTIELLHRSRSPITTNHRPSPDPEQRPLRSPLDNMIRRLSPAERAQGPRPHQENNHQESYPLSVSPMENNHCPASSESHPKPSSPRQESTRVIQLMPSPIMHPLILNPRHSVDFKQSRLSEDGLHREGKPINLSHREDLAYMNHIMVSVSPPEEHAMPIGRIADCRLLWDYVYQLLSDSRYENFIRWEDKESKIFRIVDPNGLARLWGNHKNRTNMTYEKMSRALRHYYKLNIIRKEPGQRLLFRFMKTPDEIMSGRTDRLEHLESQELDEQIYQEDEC
Method in brief: as §1

## CTCACG
FEV
  binding signal: 1.32 fold enrichment (6-mer frequency, TF over GST control)
ETV5
  binding signal: 1.4 fold enrichment (6-mer frequency, TF over GST control)
HSF1
  binding signal: 1.14 fold enrichment (6-mer frequency, TF over GST control)
SPIC
  binding signal: 1.31 fold enrichment (6-mer frequency, TF over GST control)
ELF4
  binding signal: 1.33 fold enrichment (6-mer frequency, TF over GST control)
ELK4
  binding signal: 1.35 fold enrichment (6-mer frequency, TF over GST control)
ETV2
  binding signal: 1.35 fold enrichment (6-mer frequency, TF over GST control)
ELF3
  binding signal: 1.26 fold enrichment (6-mer frequency, TF over GST control)
CRX
  binding signal: 1.08 fold enrichment (6-mer frequency, TF over GST control)
ETV1
  binding signal: 1.22 fold enrichment (6-mer frequency, TF over GST control)
ERF
  binding signal: 1.25 fold enrichment (6-mer frequency, TF over GST control)
ETV3L
  binding signal: 1.3 fold enrichment (6-mer frequency, TF over GST control)
ETS2
  binding signal: 1.4 fold enrichment (6-mer frequency, TF over GST control)
SPDEF
  binding signal: 1.26 fold enrichment (6-mer frequency, TF over GST control)
ETV7
  binding signal: 1.25 fold enrichment (6-mer frequency, TF over GST control)
ELF5
  binding signal: 1.26 fold enrichment (6-mer frequency, TF over GST control)
ETV3
  binding signal: 1.23 fold enrichment (6-mer frequency, TF over GST control)
ETV6
  binding signal: 1.25 fold enrichment (6-mer frequency, TF over GST control)
